Assay results published in PubChem BioAssay (NCI).
This is part of a sample that, as a whole, favours compounds with a hit. Of some 83,000 tested, about 20% had one in any assay.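 Method: cells in 96-well plates; compound added at one concentration; 48 h incubation; percent growth measured; values under 10 scored active.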 Values without a mark were called inactive. Calls of active or inactive are those of the source.

System: MDA-MB-468 breast
Assay: NCI-60 one-dose screen, 48 h (100 = growth as untreated, 0 = no growth, -100 = all killed)
Conditions: 10 µM unless noted

SMILES	growth
CN1CCN(Cc2ccc(/C=N/Nc3ccnc4cc(Cl)ccc34)cc2)CC1	77.1%
CC(=O)[C@@]1(O)CC[C@H]2[C@@H]3CC[C@@H]4CC(=O)CC[C@]4(C)[C@H]3[C@@H](O)C[C@@]21C	94.6%
COc1cccc2nc3n(c12)C(c1c(F)cccc1F)SC3 (stereo not given)	89.2%
Nc1c(C(=O)Nc2ccccn2)sc2nc3c(cc12)C(O)CCC3 (stereo not given)	15%
Cc1cccc2c1S/C(=C/c1ccc([N+](=O)[O-])cc1)C2=O	112%
COc1cc(/C=C2\CN(C)CC3=C2Nc2nc(SC)[nH]c(=O)c2C3c2cc(OC)c(OC)c(OC)c2)cc(OC)c1OC (stereo not given)	39.5%
CCOC(=O)c1noc2c1CCc1cn(Cc3cc(OC)cc(OC)c3)cc1-2	108%
CC(=O)c1cc2ccccc2o1	109%
COc1ccc(-c2nsc3c2NC(=O)CC3c2ccc3c(c2)OCO3)cc1 (stereo not given)	10.3%
S=C(SSC(=S)N1CCOCC1)N1CCOCC1	106%
CC(=O)Nc1ccc(-c2cc3c(NCc4ccc(F)cc4)ncnc3s2)cc1	69.7%
Cc1nc(/N=C(\N)NC(=O)Nc2cccc(Cl)c2)sc1C	55.2%
CC1=NN(c2nc(-c3ccc(Cl)cc3)c(C#N)c(N3CCOCC3)n2)C(=O)C1	98.3%
CCOC(=O)/C(C#N)=C1/C(=O)Nc2ccccc21	134%
ICCC(c1ccccc1)(c1ccccc1)c1ccccc1	22.6%
CCOC(=O)CCCCCCCCC(=O)OCC	104%
NC(=S)N/N=C\c1nccc2c(C(F)(F)C(F)(F)C(F)(F)F)cccc12	-69.7% (active)
N=c1nc(N2CCCCC2)cc(N)n1O	97.1%
COc1ccc2[nH]c(-c3ccc(Cl)cc3)cc(=O)c2c1	99%
CCCCCCN=C(N)CCCCCCCCCCC(N)=NCCCCCC	-8.12% (active)

SMILES	growth
C[C@@H]1N=C(c2ccc(Br)cc2)Nc2nc3ccccn3c2C1=O	-0.502% (active)
O=C(Cn1cc(CN2C(=O)c3ccccc3S2(=O)=O)nn1)Nc1cccc(Cl)c1	101%
COc1ccc(S(=O)(=O)N2CC3(COC3)C2)cc1NC(=O)c1[nH]c(C)c2c1CCCCC2=O	22.2%
C#CC[C@@H]1C[C@]2(C)[C@H]3CC[C@@H]4[C@H]5C(C(=C)C)CC[C@]5(C(=O)NCCCCCCCCN)CC[C@@]4(C)[C@]3(C)CC[C@H]2C(C)(C)[C@H]1OC(C)=O (stereo not given in full)	105%
CSc1ccc2c3c(n(CCCn4ccnc4)c(=O)c2c1)-c1ccccc1C3=O	18.2%
COc1ccc2c(CCc3ccc(Cl)cc3)c3[n+](cc2c1OC)CCc1cc2c(cc1-3)OCO2	-11.7% (active)
O=C(Nc1ccc(I)cc1)c1cccc([N+](=O)[O-])c1O	2.17% (active)
CC(C)(C)c1cc(C(C)(C)c2ccccc2)cc(Cc2cc(C(C)(C)c3ccccc3)cc(C(C)(C)C)c2O)c1O	95.2%
C=C1CCC2C3(C)COC(c4ccccc4)OC3CCC2(C)C1C/C=C1/C(=O)OCC1O (stereo not given)	30.6%
COC1=CC(c2ccc[nH]2)=N/C1=C\c1[nH]c(C)c(C(=O)CCC(=O)Oc2ccc3c(c2)CCC2C3CC[C@]3(C)C(=O)CC[C@@H]23)c1C (stereo not given in full)	76.3%
COc1ccc(C(=O)n2cc(C=O)c3ccccc32)cc1	105%
O=C1OC(c2ccc(-c3ccccc3)cc2)=C/C1=C/C=C/c1ccccc1	99.7%
c1coc(CNc2c3ccccc3nc3ccccc23)c1	29.4%
O=S(=O)(c1ccc(OCCO)cc1)c1ccc(OCCO)cc1	101%
C#C[C@]1(O)CC[C@H]2[C@@H]3CC=C4c5sc(Nc6cc(F)ccc6F)nc5CC[C@]4(C)[C@H]3CC[C@@]21C	-45.6% (active)
NC(N)=N/N=C/c1ccc(Cl)cc1	44%
CCOc1ccc(C(C)=O)cc1NC(=O)c1cccc(-c2nnn(CC)n2)c1	17.5%
O=C(Nc1ccc(Cl)c(Cl)c1)O/N=C\c1c(Cl)ccc([N+](=O)[O-])c1Cl	-65% (active)
O=c1oc2ccccc2cc1-c1csc(N/N=C/c2cc3ccccc3nc2Cl)n1	105%
COc1ccc(C2=CC(c3cc(OC)c(OC)c(OC)c3)NC(=O)N2)cc1OC (stereo not given)	-12.6% (active)
